The panel holds about 83,000 compounds, 20% with a hit somewhere; the sample as a whole holds those more often.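 Results are percent growth after 48 hours of single-concentration exposure. 100 means growth as in untreated cells, lower positive values show inhibition; negative values down to -100 show cell death.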 A number with no mark means an inactive call. The source made the active and inactive calls. Rule for the calls: active = growth percent below 10; inactive = the rest.
System: HS 578T breast
Experiment: NCI-60 one-dose screen, 48 h (100 = growth as untreated, 0 = no growth, -100 = all killed)
Conditions: 10 µM unless noted

Compound	growth
CN1C(=O)C2(C(C#N)=C(c3ccc(Cl)cc3)Nc3c2c(-c2ccccc2)nn3-c2ccccc2)c2ccccc21 (configuration not stated)	65.3%
Cc1nn(-c2ccccc2)c2nc(C)n(C(=O)N/N=C/c3ccccc3)c(=O)c12	84.3%
CN1CCN(CCS(=O)(=O)Nc2cc(-c3ccc4ncnc(Nc5ccc(F)c(Cl)c5)c4c3)cnc2Cl)CC1	-23.3% (active)
COc1cc(C2CC(c3ccc(C(F)(F)F)cc3)=Nc3c(N)nc(N)nc3N2)ccc1Oc1nc(Nc2ccc(F)cc2)nc(N(C)C)n1 (configuration not stated)	48.9%
COc1ccc2[nH]c(=O)c(CSc3ccccc3Nc3nccc(-c4ccc5c(c4)OCO5)n3)cc2c1	89.4%
Cc1cc(=O)oc2cc(OCC(O)CNN3C(=O)c4cccc5c(N6CCN(C)CC6)ccc(c45)C3=O)ccc12 (configuration not stated)	87.4%
CC[C@]12C=CCN3CC[C@]4(C(=C(C(=O)OC)C1)Nc1cc(OC)c([C@@H]5[C@H]6O[C@H]6[C@@]6(CC)CC(C(=O)OC)=C7Nc8cc(OC)ccc8[C@@]78CCN5[C@@H]68)cc14)[C@@H]32	87.2%
C#CCCCNCCNc1ccnc2cc(Cl)ccc12	91.8%
CCOC(=O)/C(F)=C/C1CC1C(c1ccccc1)c1ccccc1 (configuration not stated)	81.3%
S=C(NCCc1ccccc1)Nc1ccc(OCc2nc3ccc(Cl)cc3[nH]2)cc1	38.4%
Cc1ccc(C(=O)C[n+]2cccc3c4ccccc4ccc32)cc1	27.6%
CCCn1c(NC(=O)c2cccc(C(N)=O)c2)nc2cc(CN3CCCCC3)ccc21	119%
CCC(=O)c1c2c(c3ccc4c5ccccc5ccc4n13)C(=O)c1ccccc1C2=O	96.7%
O=C1/C(=C/c2cnc(-c3ccccc3)s2)SC(=S)N1Cc1ccc2c(c1)OCO2	31.5%
O=c1[nH]c2ccccc2cc1COc1ccc(Nc2nccc(-c3ccc(Cl)cc3)n2)cc1	85.7%
O=C(/C=C1\C(=O)N(Cc2ccccc2)c2ccccc21)c1cc2ccccc2oc1=O	89.3%
COc1ccc(NC(=O)Cn2c(/C=C/c3cccc(Br)c3)nc3ccccc3c2=O)cc1	-0.494% (active)
O=c1ccc(Cn2c(C(F)(F)F)cc3c(Cl)ncnc32)c[nH]1	-14.4% (active)
CCCCC[C@@H]1C/C=C(\C)[C@@H](O)C(C)(C)C(=O)[C@@H](C)/C=C(\C)[C@@H]2C[C@H](O)C[C@](O)(CC(=O)O1)O2	47.7%
COc1cc(NC(=O)CSc2nnc(-c3ccc(-c4nc5ccc(Cl)cc5[nH]4)cc3)o2)cc(OC)c1OC	53.3%
Cc1ccc(C2CC(c3ccc(S(=O)(=O)NCCNc4nc(N(C)C)nc(N5CCOCC5)n4)cc3)=Nc3c(N)nc(N)nc3N2)cc1 (configuration not stated)	47.8%
CCCCNC(=S)Nc1ccc(OCc2nc3ccc(Cl)cc3[nH]2)cc1	28.5%
Nc1nn2c(-c3cc4cc(Br)ccc4oc3=O)ccnc2c1N=Nc1ccc(S(N)(=O)=O)cc1	102%
OCCn1cc(-c2nc3ccc4[nH]ncc4c3c3c2CCCC3)cn1	21.6%
CN(C)CCCc1ccc(Nc2cnn(C)c(=O)c2Cl)cc1	105%
Nc1cc2ccccc2c(=O)n1NC(=O)c1ccccc1	91.4%
Cn1cc(-c2cc(N)n3nc(-c4c[nH]c5ccccc45)cc3n2)c2cc(Cl)ccc21	-21.2% (active)
O=C(NC(=S)N1CCN(c2ncnc3c2cnn3-c2ccccc2)CC1)c1ccc(Br)cc1	53.8%
O=C(N/N=C/c1ccc(B(O)O)s1)c1[nH]c2ccc(Br)cc2c1-c1ccccc1	-25.7% (active)

System: NCI/ADR-RES ovarian
Experiment: as above
Conditions: 10 µM unless noted

Compound	growth
CCCCNc1ccc2c3c(cccc13)C(=O)N(c1cccc(-c3nn(-c4ccccc4)cc3-c3nc4ccccc4s3)c1)C2=O	98%
COc1ccc(-c2cc(-c3cc(OC)c(OC)c(OC)c3)[nH]c(=O)c2C#N)cc1	42.2%
COc1cc(C2CC(c3ccc(Cl)cc3)=Nc3c(N)nc(N)nc3N2)ccc1Oc1nc(Nc2ccc(F)cc2)nc(N(C)C)n1 (configuration not stated)	41.4%
O=C(O)CC1S/C(=N/N=C/c2nc3ccccc3s2)NC1=O (configuration not stated)	99.3%
Cc1ccc(S(=O)(=O)N(CCn2ccnc2[N+](=O)[O-])CCn2ccnc2[N+](=O)[O-])cc1	104%
N#CCc1nnc(NC(=O)c2ccc(-n3c(=O)[nH]c4ccccc4c3=O)cc2)s1	104%
O=C(N/N=C/c1ccc(Br)o1)c1[nH]c2ccc(Br)cc2c1-c1ccccc1	-41.6% (active)
COc1ccc(N=Nc2c(N)nn3c(-c4ccc([N+](=O)[O-])cc4)ccnc23)cc1	97.8%
Cn1cc(-c2cc(N)n3nc(-c4c[nH]c5ccc(Cl)cc45)cc3n2)c2cc(Br)cnc21	-54.7% (active)
CN1C(=O)C2(C(C#N)=C(c3ccc(Cl)cc3)Nc3c2c(-c2ccccc2)nn3-c2ccccc2)c2ccccc21 (configuration not stated)	78.8%
Cc1nn(-c2ccccc2)c2nc(C)n(C(=O)N/N=C/c3ccccc3)c(=O)c12	100%
CN1CCN(CCS(=O)(=O)Nc2cc(-c3ccc4ncnc(Nc5ccc(F)c(Cl)c5)c4c3)cnc2Cl)CC1	78.4%
COc1cc(C2CC(c3ccc(C(F)(F)F)cc3)=Nc3c(N)nc(N)nc3N2)ccc1Oc1nc(Nc2ccc(F)cc2)nc(N(C)C)n1 (configuration not stated)	37%
COc1ccc2[nH]c(=O)c(CSc3ccccc3Nc3nccc(-c4ccc5c(c4)OCO5)n3)cc2c1	74.3%
Cc1cc(=O)oc2cc(OCC(O)CNN3C(=O)c4cccc5c(N6CCN(C)CC6)ccc(c45)C3=O)ccc12 (configuration not stated)	89.4%
CC[C@]12C=CCN3CC[C@]4(C(=C(C(=O)OC)C1)Nc1cc(OC)c([C@@H]5[C@H]6O[C@H]6[C@@]6(CC)CC(C(=O)OC)=C7Nc8cc(OC)ccc8[C@@]78CCN5[C@@H]68)cc14)[C@@H]32	80.8%
C#CCCCNCCNc1ccnc2cc(Cl)ccc12	68.8%
CCOC(=O)/C(F)=C/C1CC1C(c1ccccc1)c1ccccc1 (configuration not stated)	89.4%
S=C(NCCc1ccccc1)Nc1ccc(OCc2nc3ccc(Cl)cc3[nH]2)cc1	11.7%

Compound	growth
Cc1ccc(C(=O)C[n+]2cccc3c4ccccc4ccc32)cc1	80.9%
CCCn1c(NC(=O)c2cccc(C(N)=O)c2)nc2cc(CN3CCCCC3)ccc21	114%
CCC(=O)c1c2c(c3ccc4c5ccccc5ccc4n13)C(=O)c1ccccc1C2=O	90.8%
O=C1/C(=C/c2cnc(-c3ccccc3)s2)SC(=S)N1Cc1ccc2c(c1)OCO2	77.2%
O=c1[nH]c2ccccc2cc1COc1ccc(Nc2nccc(-c3ccc(Cl)cc3)n2)cc1	101%
O=C(/C=C1\C(=O)N(Cc2ccccc2)c2ccccc21)c1cc2ccccc2oc1=O	91.3%
COc1ccc(NC(=O)Cn2c(/C=C/c3cccc(Br)c3)nc3ccccc3c2=O)cc1	31.2%
O=c1ccc(Cn2c(C(F)(F)F)cc3c(Cl)ncnc32)c[nH]1	61.3%
CCCCC[C@@H]1C/C=C(\C)[C@@H](O)C(C)(C)C(=O)[C@@H](C)/C=C(\C)[C@@H]2C[C@H](O)C[C@](O)(CC(=O)O1)O2	19.7%
COc1cc(NC(=O)CSc2nnc(-c3ccc(-c4nc5ccc(Cl)cc5[nH]4)cc3)o2)cc(OC)c1OC	63.6%
Cc1ccc(C2CC(c3ccc(S(=O)(=O)NCCNc4nc(N(C)C)nc(N5CCOCC5)n4)cc3)=Nc3c(N)nc(N)nc3N2)cc1 (configuration not stated)	89.3%
CCCCNC(=S)Nc1ccc(OCc2nc3ccc(Cl)cc3[nH]2)cc1	21.6%
Nc1nn2c(-c3cc4cc(Br)ccc4oc3=O)ccnc2c1N=Nc1ccc(S(N)(=O)=O)cc1	103%
OCCn1cc(-c2nc3ccc4[nH]ncc4c3c3c2CCCC3)cn1	76.8%
CN(C)CCCc1ccc(Nc2cnn(C)c(=O)c2Cl)cc1	109%
Nc1cc2ccccc2c(=O)n1NC(=O)c1ccccc1	102%
Cn1cc(-c2cc(N)n3nc(-c4c[nH]c5ccccc45)cc3n2)c2cc(Cl)ccc21	-12.8% (active)
O=C(NC(=S)N1CCN(c2ncnc3c2cnn3-c2ccccc2)CC1)c1ccc(Br)cc1	53.9%
O=C(N/N=C/c1ccc(B(O)O)s1)c1[nH]c2ccc(Br)cc2c1-c1ccccc1	-33.9% (active)
